Compound activity from PubChem.
Rows were chosen to be rich in hits. Some 21% of all compounds tested hit in one or more screens of this group.
AMA1 RON2 block: AMA1-RON2 (P. falciparum) interaction inhibition; Potency, µM (highest dose often 58.2 µM), for inactives: at the top dose activity change, negative = inhibition, usual class: inhibitors; AlphaScreen AMA1-biotinylated RON2 peptide binding; AID 720542; 360,000 tested, 0.2% active;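 note: potency is the fitted concentration of half-maximal effect; 0% = vehicle wells and -100% = peptide control; nearly all actives have a fitted effect of over 45% in size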
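AMA1 (3D7) with his tag at 25 nM final met compounds first, then biotinylated RON2 peptide at 25 nM; detection used donor plus acceptor beads, 10 µg/mL apiece, read by AlphaScreen after 30 min at room temperature.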
HCV inh: inhibitors of hepatitis C virus infection. Huh7.5.1 HCVcc-Cre infection, luciferase reporter, 44 h. Potency, µM (highest dose often 41.8 µM), without a hit: at the highest dose activity change, negative = inhibition, usual class: inhibitors. 340,000 tested, 3.4% active. AID 651820; note: potency is the fitted concentration of half-maximal effect; % is set by controls: 0 for no effect and ±100 for the full control effect
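Compounds are dispensed onto cells plated 4 h earlier at 1,000 per well, with HCVcc-Cre virus (about 0.5 moi) added next. Following 44 h of culture, luminescent signal is measured for 15 sec after 15 min with substrate at room temperature.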
Shiga inhibitor: Shiga toxin inhibition; Vero cells, Shiga toxin protein synthesis inhibition reporter; inhibition, % at 38.7 µM; 290,000 tested, 9.2% active; in the data active = inhibition mostly above about 28%, no sharp cut-off; inactive = mostly below about 43%; note: 0% is about no effect
CHX counter: affects cycloheximide protein synthesis inhibition readout, counter-screen | cell reporter, cycloheximide protein synthesis inhibition counterscreen | 300,000 tested, 12% active | max response, %; in the data active = max response mostly above about 13%, no sharp cut-off; inactive = mostly below about 14%; note: read at 38.3 µM for the half of the compounds with a filed dose; 0% is about no effect
Pf growth 48h: inhibits P. falciparum growth in the first generation, 48 h; P. falciparum luciferase growth in erythrocytes, 48 h; Potency, µM (doses to about 28.7 µM), for inactives: at the highest dose activity change, negative = inhibition, hits mostly inhibitors; 310,000 tested, 5.9% active; note: potency is the fitted concentration of half-maximal effect; % is set by controls: 0 for no effect and ±100 for the full control effect
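Read-out is firefly luciferase luminescence from an integrated reporter in P. falciparum, so falling signal marks reduced parasite growth. Infected erythrocytes were at 2% hematocrit and 0.1% parasitemia (final) in Albumax-supplemented RPMI 1640.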
Pf growth 96h: P. falciparum growth inhibition at 96 hour, primary screen for plastid delayed-death inhibitors | P. falciparum luciferase reporter growth, 96 h | Potency, µM (top dose mostly 28.7 µM), inactives show top-dose activity change, negative = inhibition, actives largely listed as inhibitors | 320,000 tested, 6.9% active; note: potency is the fitted concentration of half-maximal effect; % is set by controls: 0 for no effect and ±100 for the full control effect
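96 h incubation, 37 C, 5% CO2, of luciferase-reporter P. falciparum-infected RBCs (2% hematocrit, 0.05% parasitemia final) with test compounds; endpoint luminescence.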
Active calls of the source: *; ? = inconclusive; . = not tested or not shown; + = active, no number; [ ] = another dose, or the depositor's remark. Unless noted, calls come from the whole dose curve; as a rule, active = well fitted curve in the direction sought with a large enough effect; inconclusive = small, poorly fitted or top-dose-only effect, or another doubt; inactive = no such curve, though single readings can be large; an effect the other way counts as inactive or inconclusive.

SMILES | AMA1 RON2 block | HCV inh | Shiga inhibitor | CHX counter | Pf growth 48h | Pf growth 96h
Nc1nnc(SCC(=O)Nc2ccccc2)s1 | 15% | -1% | 8 | 10* | 0% | 35%
O=C(Nc1ccc([N+](=O)[O-])cc1)Nc1nc(-c2ccc(Cl)s2)cs1 | 0% | ? | 20 | 3 | 1.9µM* | ?
Cc1ccc(C(=O)N/N=C(\CC(C)C)c2ccccc2)cc1 | 8% | 9% | 71* | 44* | 38% | 75%
N#Cc1c(N)sc2c1CCN(CCc1ccccc1)C2 | 0% | -14% | 11 | -2 | 10µM* | 79%
COc1ccc2c(c1)oc(=O)c1cc(OC)ccc12 | 7% | ? | 52* | 26* | 131% | 96%
Cc1ccccc1CN1[C@@H]2c3ccccc3C[C@@H]2OCCS1(=O)=O | 0% | 10% | -6 | 0 | -6% | 46%
Cc1cc(C)n(-c2nc3ccccc3nc2N2CCN(S(=O)(=O)c3ccc4ccccc4c3)CC2)n1 | 4% | -26% | -12 | -1 | . | 5.2µM*
O=C(NCc1ccc2c(c1)OCO2)C1CCCN1S(=O)(=O)c1ccc(F)cc1 (centres undefined) | 0% | 15% | -4 | -2 | 2.3µM* | 34%
COc1cccc(C(O)c2nc(-c3cccc(F)c3)cs2)c1 (centres undefined) | 13% | . | . | . | . | .
O=C(CSc1ccc([N+](=O)[O-])cc1)NNC(=O)c1ccccc1F | 79% | 5% | 19 | 1 | 0% | 11%
O=C(Nc1cccc(O)c1)c1cccc(NC(=O)c2cccs2)c1 | -9% | -29% | 57 | 15 | ? | 34%
Cc1ccc(/C=C/C(=O)Nc2ccc(O)c3c(=O)cc(-c4ccccc4Cl)oc23)cc1 | 9% | ? | 4 | 7 | ? | 10µM*
COc1cccc(/C=C/C(=O)NCc2ccc3c(c2)OCO3)c1 | -10% | -10% | 13 | 14 | 20% | 21%
CCCc1cc(C(=O)Nc2nnc(C)s2)cs1 | -4% | 5% | 128* | 33* | 86% | 3%
Cc1noc(C)c1NC(=O)Nc1ccc2c(c1)CC(=O)N([C@H](C)CO)C[C@@H](C)[C@H](CN(C)CC1CCCCC1)O2 | 1% | 0% | . | . | . | .
C1=CC2c3ccccc3NC(c3ccncc3)C2C1 (centres undefined) | -16% | -35% | -15 | 5 | ? | 13µM*
CCn1c(=O)c(C(=O)Nc2ccccc2C)c(O)c2ccccc21 | 20% | ? | + | 16 | 14% | ?
O=C(O)/C=C/C(=O)Nc1cccnc1 | -13% | 32% | -10 | -1 | -3% | -1%
COCCNC(=O)C1(C)CCCN(C(=O)Cc2ccc3ccccc3c2)C1 (centres undefined) | -9% | . | . | . | . | .
CCC(=O)c1ccc(OCc2ccccc2)c(OC)c1 | 23% | ? | 88* | 43* | 237% | ?
Cc1nc2c(=O)n(C)c(=O)nc-2n(C)n1 | -23% | 0.56µM* | -3 | -11 | 0.33µM* | -9%
CC1(C)CC2CC(C)(CN2C(=O)COC(=O)c2cncc(Br)c2)C1 (centres undefined) | -8% | 4% | . | . | 12% | 30%
O=C(Nc1nonc1NC(=O)c1cccs1)c1cccs1 | -8% | 4µM* | 20 | 5 | 6% | -15%
Cc1ccc(-c2nc3ccccc3o2)cc1NC(=O)Cc1cccs1 | 1% | 9% | 25 | 14 | -1% | 1%
Oc1ccccc1C=NC1=NN(c2cccc(C(F)(F)F)c2)CC1 | -14% | 4% | 3 | 5 | 35% | 2.1µM*
Cc1nc2ccccc2c(N)c1C(=O)/C=C/c1ccccc1 | -10% | 11µM* | -10 | -3 | 5.9µM* | ?
COc1cc(C=Cc2nnc3c4ccccc4cnn23)cc(OC)c1OC | 3% | . | . | . | . | .
CCOC(=O)CC1(C)Oc2cc(Cl)ccc2N1S(=O)(=O)c1ccc(C)cc1 (centres undefined) | 4% | . | . | . | . | .
